# Pf Dd2 growth: inhibitors of Plasmodium falciparum Dd2 growth; AID 1347417; P. falciparum Dd2 growth, SYBR Green, 72 h; hit rate 4.3% among 120,000; Potency, µM (top dose mostly 28.9 µM), inactives show top-dose activity, negative = inhibition, hits mostly inhibitors; active = well fitted inhibition curve with a large enough effect;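 note: plate controls were DMSO vehicle for no effect and reference drug for full effect; nearly all actives have a fitted effect of over 65% in size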
#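 Infected erythrocytes (Dd2, 0.3% parasitemia, 2.5% hematocrit final) are added to compound in RPMI-1640/Albumax II medium, grown 72 h at 37C in low oxygen, then lysed with saponin/Triton-X containing SYBR Green and read by fluorescence.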
# * marks the source's active call; other numbers are inactive results; i = inactive; ! = not active in a repeat; [ ] = dose if it differs, or a comment. The full list was thinned out, with hits kept by preference. Potency is the fitted concentration of half-maximal effect.
SMILES,Pf Dd2 growth
O=C(C1CCC1)N1CCN(Cc2ccccc2)CC(O)C1 (centres undefined),-5%
CC(=O)Nc1ccc(S(=O)(=O)N[C@@H]2C=C[C@@H](c3c(C)nn(-c4ccc(C(C)(C)C)cc4)c3C)C2)cc1,i
Oc1ccc(-c2nc(C3CC3)nc3c2CN(Cc2ccccc2C(F)(F)F)CC3)cc1,2.5µM*!
COc1ccc(Nc2c3c(nc4ccccc24)CCC3)cc1Cl,i
COCc1noc([C@@H]2CN(S(=O)(=O)c3ccc(C#N)cc3)C[C@H]2C(N)=O)n1,28%
COc1ccc(OC)c(NC(=O)c2c(NCc3ccc(OC)c(OC)c3)sc3c2CCC(C)C3)c1 (centres undefined),5.6µM*
COc1ccccc1NC(=O)COc1cccc(-c2nnc3n2CCCC3)c1,0.63µM*
COc1cccc(OC)c1C(=O)NC1CC(=O)N(CCc2ccc(F)cc2)C1 (centres undefined),0%
CCc1nc(-c2c3n(c(=O)n(CC(=O)Nc4ccccc4CC)c2=O)CCCCC3)no1,i
COc1cccc(-c2cnc3n[nH]c(-c4ccc5c(c4)OCO5)c3n2)c1,i
CCc1ccc2c(c1)c(=O)c(C(=O)c1ccc(C)cc1)cn2CC(=O)Nc1ccccc1C,-2%
C[C@@H]1CN(C(=O)c2cccc(N3CCCC3=O)c2)C[C@@]1(O)C1CCC1,i
COc1ccc(CC(=O)NCC(=O)N2CCN(c3ccccn3)CC2)cc1,0%
Cc1ncsc1CCCNc1nc(-c2ccccn2)nc2c1CCNCC2,i
COc1cccc([S+](=O)([O-])N2CCn3ncc(C(=O)N4CCOCC4)c3C2)c1,2%
CC(C)Oc1ccc(C(=O)N2CCN(CCc3ccccn3)CC2)cc1,9%
Cn1nc(C2CCCN2)c2c(C(=O)N3CCOCC3)cc(C3CC3)nc21 (centres undefined),0%
COc1ccc(NC(=O)N2CCCCC2c2nc(C3CC3)n[nH]2)cc1 (centres undefined),-1%
c1cc(-c2nc(C3CCOC3)nn2Cc2ccc3c(c2)OCO3)[nH]n1 (centres undefined),-12%
CN1c2cc(C(=O)Nc3cccc(Br)c3)ccc2C(=O)N2CCCCC21 (centres undefined),-11%
COc1cc(F)ccc1-c1ccnc2nc(CCc3ccccc3)nn12,i
CCN1c2cc(C(=O)Nc3ccc(C(F)(F)F)cc3)ccc2C(=O)N2CCCC21 (centres undefined),-21%
CC(C)CNC(=O)CC(c1cccc(F)c1)c1cn(C)c2ccccc12 (centres undefined),-24%
Cn1ccc(C(=O)N2CCCC(CCc3ccccc3C(F)(F)F)C2)n1 (centres undefined),-7%
Cc1cc(=O)oc2cc(OCC(=O)Nc3ccc(O)c(C(=O)O)c3)ccc12,5%
SMILES,Pf Dd2 growth
O=C(NCc1cccs1)c1nc(-c2ccc(F)cc2)c2cnccn12,4µM*
CNc1nc2c(c(C(=O)N3CCCC3)n1)CN(C(=O)Cn1nc(C)cc1C)CC2,-4%
CCOC(=O)c1c(C)[nH]c(C)c1S(=O)(=O)N(C)CC(=O)Nc1cc(Cl)ccc1OC,10µM*
Cc1ccc2nc(NC(=O)C3CC(=O)N(c4n[nH]c5ccccc45)C3)sc2c1 (centres undefined),i
CC(=O)Nc1ccc(C(=O)NC2CCN(c3cc(-c4ccc(Cl)cc4)[nH]n3)CC2)cc1,i
CN(Cc1ccc(-n2cccn2)cc1)C(=O)c1ccccc1C1CCNC1 (centres undefined),-14%
COc1cccc(NC(=O)CSc2nc3c([nH]c4ccccc43)c(=O)n2-c2cc(C)cc(C)c2)c1,8.9µM*
COc1cccc(NC(=O)C2CCN(c3cn[nH]c(=O)c3)C2)c1 (centres undefined),1%
C=CCNC(=O)N[C@H]1[C@H](O)[C@@H](N2CCN(C)CC2)[C@@H]2OC[C@H]1O2,i
Cn1ccc2c(C(=O)NCC3CCC(=O)N3)nc(-c3ccccc3C#N)cc21 (centres undefined),i
CCc1nc(C)ccc1OCC(=O)N1Cc2[nH]cnc2CC1C(=O)O (centres undefined),-5%
O=C(Cn1cc(C(=O)c2ccco2)c2ccccc21)Nc1ccc(Br)cc1,-15%
CCc1cccc(NC(=O)N2CCC(OC3CCN(S(C)(=O)=O)CC3)CC2)c1,i
CC(C)c1nc2c(c(-c3ccc(Cl)cc3)n1)CN([S+](=O)([O-])c1cccs1)CC2,i
CCCCOc1ccc(-c2nn(-c3ccccc3)cc2C2NC(=O)NC(C)=C2C(=O)OC)cc1 (centres undefined),i
CCCN(Cc1ccncc1)C(=O)c1cnc(-c2ccccn2)[nH]c1=O,13µM*
O=C1N(C2CCNCC2)C(c2ccccc2)C12CCCCC2 (centres undefined),i
O=S(=O)(Nc1ccc(Br)cc1F)c1ccc2nc(-c3ccccc3)[nH]c2c1,3%
Cc1cccc(CC(=O)N2CCC(Cc3nc(C4CCOCC4)no3)CC2)c1,1%
O=C(c1ccc(Cl)cc1)N1CCC(OC2CCN(Cc3cccnc3)CC2)CC1,i

# Source: PubChem
